Screens (PubChem)
Most compounds without a hit are left out; they make up all but 6.2% or so of the library.
Lassa entry inh: blocks Lassa virus binding to or entry into cells; AID 540256; Potency, µM (highest dose often 37.9 µM), actives largely listed as inhibitors; Lassa virus pseudotype entry inhibition, cell reporter; 300,000 compounds, 1.2% hits; calls by dose curve; tested in HEK293 cells; further: nearly all actives have a fitted effect of over 50% in size
Marburg entry inh: blocks Marburg virus binding to or entry into cells; AID 540276; Marburg virus pseudotyped entry inhibition, cell reporter; 300,000 compounds, 1.8% hits; Potency, µM (series often up to 37.8 µM), usual class: inhibitors; calls by dose curve; tested in HEK293 cells
FMDV antiviral: blocks foot and mouth disease virus; FMDV antiviral cell-based qHTS; Potency, µM (doses to about 57.9 µM), usual class: inhibitors; 410,000 compounds, 1.2% hits; AID 1159524; calls by dose curve; tested in HEK293T cells; further: read-out not given here; nearly all actives have a fitted effect of over 45% in size
HCMV inh: human cytomegalovirus inhibition. HFF cells, HCMV-luciferase reporter, 72 h; active compounds read low. activity change, negative = inhibition, % at 57.5 µM. 410,000 compounds, 4.5% hits. AID 1259415; in the data active means activity change below about -60%; inconclusive means no clear call, values can overlap the other calls; inactive means above about -39%
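Human foreskin fibroblasts infected with luciferase-reporter HCMV at MOI 1 PFU/cell, compounds at two doses. Luciferase measured 72 h post infection; normalized to buffer-only basal and Salinomycin (10uM) controls.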
Large screens that a line does not name were inactive.

O=C(CSc1nc2ccsc2c(=O)n1-c1ccc(Br)cc1)NCc1ccc(Cl)cc1	none (no result: Marburg entry inh)
Cc1ccc(-n2c(C)cc(/C=c3/sc4nc5ccccc5n4c3=O)c2C)cc1	Lassa entry inh inconclusive, Marburg entry inh 0.28µM, FMDV antiviral 1µM (no result: HCMV inh)
COc1ccc(CN2C3CCCC2CC(NC(=O)Nc2ccccc2)C3)cc1 (stereo not given)	Marburg entry inh inconclusive
O=[N+]([O-])c1ccc2nc(NN=Cc3ccc(O)cc3)sc2c1	Marburg entry inh inconclusive, HCMV inh -62
O=C(c1ccc2nc[nH]c2c1)N1CCN(c2cccc(C(F)(F)F)c2)CC1	Lassa entry inh inconclusive
CN1CCN(C(c2ccc(C(F)(F)F)cc2)c2ccc3cccnc3c2O)CC1 (stereo not given)	Lassa entry inh 7.9µM, Marburg entry inh inconclusive, HCMV inh -97
NCCC[C@H](N)CC(=O)N[C@H]1CNC(=O)[C@H]([C@H]2C[C@H](O)N=C(N)N2)NC(=O)C(=CNC(N)=O)NC(=O)[C@H](CO)NC(=O)[C@H](CO)NC1=O	none (no result: Lassa entry inh, Marburg entry inh, HCMV inh)
CC(=O)Nc1cc(C(=O)N2CCN(C(=O)c3ccco3)CC2)cc2ncn(CCc3ccccn3)c12	none (no result: Lassa entry inh, Marburg entry inh, HCMV inh)
N#Cc1cccc(C(Br)S(=O)(=O)c2ccccc2)c1 (stereo not given)	HCMV inh -91 (no result: Lassa entry inh, Marburg entry inh)
O=C1/C(=C/c2cccnc2)CCC/C1=C\c1cccnc1	Lassa entry inh 7.08µM, Marburg entry inh inconclusive, FMDV antiviral inconclusive, HCMV inh -101.3
Cc1cc(C(=O)OCC(=O)Nc2nc(-c3ccccc3)cs2)c(C)o1	Lassa entry inh inconclusive, HCMV inh -101.4
CC(=O)c1c(N2CCN(C(=O)c3ccco3)CC2)nc(=S)n(-c2ccccc2)c1C	none
Nc1cc2nc3ccccc3oc-2cc1=O	HCMV inh -91.2 (no result: Lassa entry inh, Marburg entry inh)
Cc1ccc(CN(C(=O)COc2ccc(F)cc2)C2CCS(=O)(=O)C2)o1 (stereo not given)	none
COc1ccc(CC(=O)Nc2cccc(-c3nnc(-c4ccccc4)o3)c2)cc1OC	Lassa entry inh 7.3µM, Marburg entry inh 4.6µM, HCMV inh inconclusive (no result: FMDV antiviral)
COc1ccc(CNC(=O)Nc2nc(C(N)Cc3ccc(F)cc3)cs2)cc1 (stereo not given)	none (no result: Lassa entry inh, Marburg entry inh)
Cc1cc([N+](=O)[O-])c(C)cc1-c1ccc(/C=N/n2cnnc2)o1	none
CCCSc1nnc(Sc2nnnn2-c2ccccc2)s1	Lassa entry inh inconclusive, Marburg entry inh inconclusive, FMDV antiviral inconclusive, HCMV inh -78
Cc1ccc(S(=O)(=O)Nc2cc(=O)[nH]c(SCc3ccccc3Cl)n2)cc1	Lassa entry inh inconclusive, Marburg entry inh inconclusive, FMDV antiviral inconclusive, HCMV inh -66.4
CC(=O)O[C@H]1C(=O)[C@@]2(C)[C@H]([C@H](OC(=O)c3ccccc3)[C@]3(O)C[C@H](OC(=O)[C@H](O)[C@@H](NC(=O)c4ccccc4)c4ccccc4)C(C)=C1C3(C)C)[C@]1(OC(C)=O)CO[C@@H]1C[C@@H]2O	Marburg entry inh inconclusive, FMDV antiviral inconclusive, HCMV inh -70 (no result: Lassa entry inh)
COc1ccc(NC(=O)C(C)n2nnc3sc(-c4ccccc4)cc3c2=O)cc1Cl (stereo not given)	none
O=C(N/N=C1\CC(c2ccccc2)Oc2ccccc21)c1cccnc1 (stereo not given)	Lassa entry inh inconclusive, HCMV inh -83.1
CC1(c2ccc(F)cc2)OC(=O)c2c1ccc1ccccc21 (stereo not given)	none (no result: Lassa entry inh, Marburg entry inh)
S=C(N/N=C/c1ccccc1Cl)Nc1cccc(Cl)c1Cl	HCMV inh -65 (no result: Lassa entry inh, Marburg entry inh)
COc1ccc(C(O)(C2CCCCC2)C(CN2CCOCC2)c2ccccc2)cc1 (stereo not given)	HCMV inh -61 (no result: Lassa entry inh, Marburg entry inh)
COc1ccc(CCNC(=O)c2csc3c2CCCC3)cc1OC	Marburg entry inh inconclusive
COC(=O)COc1ccc(C2C(C(=O)OC)=C(C)NC3=C2C(=O)c2ccccc23)cc1OC (stereo not given)	HCMV inh -108
